From PubChem BioAssay
Autofluor 339: intrinsic fluorescence of library compounds, ex339/em460 – biochemical, MLSMR library, data from DPM-DC assay, artefact control, profiling panel; compound autofluorescence, ex339/em460 nm, NADH buffer; stronger effect = higher value; 1 = no-compound wells, NADH background; fluorescence fold increase at 10 µM; 65,000 compounds, 5.5% hits;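 active = at 10 µM, mean starting fluorescence two-fold or more over control wells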;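 also: signal is the first read of a kinetic run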
NADH coupling: inhibition of NAD/NADH coupling enzymes, library profiling; coupled PK/LDH NADH assays, four targets; IC50, µM (top dose mostly 10 µM); 65,000 compounds, 0.02% hits;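 active = single-dose screening hits from any of four coupled enzyme assays that gave an IC50 when retested across doses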;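 also: the DPM-DC format reads NADH fluorescence rather than 340 nm absorbance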
Spn MK inh: inhibitors of Streptococcus pneumoniae mevalonate kinase; purified MK, PK/LDH-coupled NADH absorbance 340 nm; inhibition, % at 10 µM; 65,000 compounds, 0.48% hits; AID 555;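 active = ranked among the strongest by inhibition in the single 10 µM screen, a fixed top-ranked set picked for dose follow-up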
A340 absorber: compound absorbs light at 340 nm. fold change at 10 µM. compound absorbance at 340 nm, fold over control. AID 708. 65,000 tested, under 10 active;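 active = at 10 µM dose, initial 340 nm absorbance at least 2 fold that of control wells; inactive = change under 2 fold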;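 also: initial absorbance extrapolated from kinetic A340 decline of NADH oxidation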
Spn PMK inh: S. pneumoniae PMK inhibition; 65,000 compounds, 0.49% hits; inhibition, % at 10 µM; purified PMK, PK/LDH-coupled NADH absorbance 340 nm; AID 539;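 active = top-ranked compounds by inhibition in the single 10 µM screen, taking a fixed number of the strongest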
DPM-DC inhibit: blocks S. pneumoniae diphosphomevalonate decarboxylase. purified DPM-DC, PK/LDH coupled NADH fluorescence. calls only at 10 µM. 65,000 compounds, 0.49% hits;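 active = the 320 compounds with the highest percent inhibition in the single-dose primary screen, excluding strongly autofluorescent ones, cut at about 32% in these data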;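 also: kinetic rate of NADH fluorescence loss reporting ADP formed by the decarboxylase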
Each line names hits and unclear results; the compound was inactive in the other large screens. This is a sample that favours compounds with a hit; in the whole collection about 6.8% have one here.

COc1ccc(-n2c(=O)c3ccccc3n(CC(=O)Nc3cc(C)on3)c2=O)cc1OC	none
c1ccc(-c2ncnc3nc4n(c23)CCC4)cc1	none
COc1ccc(C2Nc3ccccc3C(=O)N2O)cc1OC (configuration not stated)	none
COc1ccccc1NC(=O)c1oc2ccccc2c1NC(=O)c1cc(OC)c(OC)c(OC)c1	Autofluor 339 3.2 (not shown: DPM-DC inhibit)
CCCCc1c(O)n2c(nc3ccccc32)[nH]c1=O	none
Cc1ccccc1NC(=O)CSc1nc(N)c(C#N)c(-c2cccs2)c1C#N	none
Cc1cc(C)n(CCc2nc3c4ccccc4nc(SCc4ccc(C#N)cc4)n3n2)n1	none
O=S(=O)(c1cccc(-c2cn3cc(Cl)ccc3n2)c1)N1CCOCC1	none
COc1ccccc1-c1coc2c(CN3CCN(CCO)CC3)c(O)ccc2c1=O	Autofluor 339 3 (not shown: DPM-DC inhibit)
Cc1ccc(CN2C(=O)CCC2C(=O)NCCCN2CCCC(C)C2)cc1 (configuration not stated)	none
C=COCCNC(=O)Nc1ccc(Cl)c(Cl)c1	none
CCOC(=O)c1ccc(NC(=O)CSc2nc(C)cc(=O)[nH]2)cc1	Spn PMK inh 26.0
COc1ccccc1-c1c(C)nn2c(C)cc(C)nc12	none
CSc1ccc(CN2CCC(O)CC2)cc1	Spn MK inh 58
Cc1cc(N2CCN(c3nc(N4CCOCC4)nc4ccccc34)CC2)c2ccccc2n1	Autofluor 339 2.1
NC(=O)c1c(C(F)(F)F)cc(-c2ccccc2)nc1NCCO	Autofluor 339 3.7 (not shown: DPM-DC inhibit)
CC1(C)CC(=O)C2=C(C1)NC(=O)CC2c1ccc(N(CCC#N)CCC#N)cc1 (configuration not stated)	none
COc1ccc(OC)c(S(=O)(=O)N2CCC(C(=O)Nc3cccc(C(F)(F)F)c3)CC2)c1	none
O=C(NC1CCCCCCC1)c1ccccc1O	Autofluor 339 2.97
C=CCNC(=O)C1CCCN(S(C)(=O)=O)C1 (configuration not stated)	Spn PMK inh 28.0
Cc1c(C(=O)NCc2ccc3c(c2)OCO3)sc2nc(-c3ccccc3)cn12	DPM-DC inhibit active
Cc1cc2nc(-c3cccnc3SCC(=O)NCc3ccco3)[nH]c2cc1C	Autofluor 339 3.7 (not shown: DPM-DC inhibit)
Cc1ccc(-c2ccc(CCC(=O)O)n2NC(=O)c2ccco2)cc1	none
O=C(c1cc2nc(-c3ccc(F)cc3)cc(C(F)(F)F)n2n1)N1CCCC1	DPM-DC inhibit active
CCOC(=O)c1c(C)n(OCc2ccccc2)c2ccc3nonc3c12	Autofluor 339 2.2 (not shown: DPM-DC inhibit)
Cc1cccc(-c2nc(CSCC(=O)N3CCN(Cc4ccc5c(c4)OCO5)CC3)c(C)o2)c1	none
COCc1cc(C)nc2sc(C(=O)OC(C)C)c(N)c12	Autofluor 339 2.1
Cc1nn(-c2ccccc2)c2nc(-c3ccncc3)cc(C(=O)NCc3ccco3)c12	none
CC1(C)Cc2c(C#N)c(NC3CCCCC3)nc(-c3ccco3)c2CO1	Autofluor 339 2.2 (not shown: DPM-DC inhibit)
Cc1nc2c(c(=O)n1CC1CCCO1)c1nc3ccccc3nc1n2CCC(C)C (configuration not stated)	Autofluor 339 2.29 (not shown: DPM-DC inhibit)
Cc1cc2oc(=O)cc(CN3CCCCC3)c2cc1C(C)C	none
COC(=O)c1c(NC(=O)c2ccco2)sc(C)c1C	Autofluor 339 2.09 (not shown: DPM-DC inhibit)
CCOc1cccc2cc(-c3nnc(-c4ccccc4)o3)c(=O)oc12	none
O=C(CN1CCC(C(=O)c2ccc(Cl)cc2)CC1)Nc1ccc2c(c1)OCCO2	none
Cc1cc(C)c2c(n1)nn1c(N3CCN(c4ccccn4)CC3)cc(C)nc21	Autofluor 339 3.04
CCC(=O)N(Cc1cc2cc(OC)ccc2[nH]c1=O)c1cc(C)ccc1C	Autofluor 339 2.4, DPM-DC inhibit active
O=C(CSc1nnc(CN2CCOCC2)n1-c1ccccc1)Nc1ccc(Cl)cc1	none
CCN(CC)S(=O)(=O)c1ccc2[nH]cc(C(=O)NCCC3=CCCCC3)c(=O)c2c1	none
CCc1cc(=O)oc2cc3oc(C)c(C)c3cc12	none
COc1ccc(N(Cc2cc3cc(OC)ccc3[nH]c2=O)C(=O)c2cccnc2)cc1	Autofluor 339 2.7
COCCCn1c(=N)c(C(=O)NCc2ccc3c(c2)OCO3)cc2c(=O)n3ccccc3nc21	none
CCOc1ccc2[nH]c(=O)c(C(c3nnnn3C3CCCCC3)N3CCN(C)CC3)cc2c1 (configuration not stated)	Autofluor 339 4.4 (not shown: DPM-DC inhibit)
O=C(CCn1c(=O)oc2ccccc21)Nc1ccc2c(c1)OCCO2	none
COc1ccccc1-c1cc(C(F)(F)F)nc(N2CCCC2)n1	none
CCN(CC)C(=O)NC1CC2CCCC(C1)N2Cc1ccccc1 (configuration not stated)	Spn PMK inh 27.0
CCc1ccc2[nH]c(=O)c(CN(Cc3ccccc3)Cc3nnnn3Cc3ccco3)cc2c1	none
Cc1cc(NS(=O)(=O)c2ccc(NC(=O)C(C)Oc3ccc4c(C)cc(=O)oc4c3)cc2)no1 (configuration not stated)	Autofluor 339 2.05
Cc1cc(N)c(-n2cc3c(=O)n(C)c(=O)n(C)c3c2)cc1C	Autofluor 339 2.7
CCOC(=O)C1CCCN(C(=O)c2cnn3c(C(F)(F)F)cc(-c4ccccc4)nc23)C1 (configuration not stated)	none
Cc1noc(C)c1CSc1nnc2cc(C)c3ccccc3n12	none
CCn1c(CC(C)C)n[nH]c1=S	Spn MK inh 44.0
CC(C)(C)NC(=O)CSc1n[nH]c(=O)n1-c1ccccc1	none
NC(=O)C1CCN(S(=O)(=O)c2cccc(S(=O)(=O)N3CCCCC3)c2)CC1	none
CCOC(=O)c1cncc(NC(=O)c2ccccc2)c1	DPM-DC inhibit active
Cc1cc(C)c(-c2cc(C(F)(F)F)no2)c(=O)[nH]1	Autofluor 339 3.7 (not shown: DPM-DC inhibit)
CC(C)C(NS(=O)(=O)c1cccc2nsnc12)C(=O)N1CCc2ccccc2C1 (configuration not stated)	none
O=S(=O)(c1ccc2c(c1)C(=NO)c1cc(S(=O)(=O)N3CCCCC3)ccc1-2)N1CCCCC1	Autofluor 339 2.02
N#Cc1nc(-c2ccco2)oc1N1CCN(C(c2ccccc2)c2ccccc2)CC1	none
CCOC(=O)N1CCC(NC(=O)Cn2c3c(c(-c4ccccc4Cl)cc2=O)CCC3)CC1	Autofluor 339 2.16 (not shown: DPM-DC inhibit)
CC(C)N1C(=O)CCC1C(=O)NCCc1ccccc1 (configuration not stated)	none
CN1CCc2c(sc3c2c(=O)n(-c2ccccc2)c2nnc(SCc4ccccc4)n32)C1	none
CCCCOc1ccc(CN2CCC(O)CC2)cc1	Spn MK inh 41
C=CCOc1ccc(C2c3c(oc4ccccc4c3=O)C(=O)N2c2ccccn2)cc1OCC (configuration not stated)	none
Cc1nn(-c2ccccn2)c2nc(-c3cccs3)cc(C(=O)N3CCOCC3)c12	Autofluor 339 2.11 (not shown: DPM-DC inhibit)
CCc1cccc(CC)c1N(COC)C(=O)Cn1c(C(C)O)nc2ccccc21 (configuration not stated)	none
Cc1n[nH]c(C)c1S(=O)(=O)N(CC(=O)NC1CCCC1)c1ccc(C(C)C)cc1	none
O=C(Nc1sc2c(c1C(=O)NCc1ccco1)CCCC2)c1ccc2c(c1)OCO2	Autofluor 339 2.9 (not shown: DPM-DC inhibit)
